PubChem BioAssay AID1159580 (chemical genetic matrix, 2015)
Among all 5,500 compounds or so, about 2,000 (36%) were called active. Inconclusive results (about 18%) are left out. Rule as the data show it: active = normalized growth mostly below about 0.91 (no sharp cut-off); inconclusive = no clear call, values can overlap the other calls; inactive = mostly above about 0.92. This is one part of the list.

Assay: chemical genetic growth profiling, strain panel (AID 1159580);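 also: tested at 20 µM; growth read once vehicle control cultures reached saturation at 30 °C; 1 = growth at the plate median or of vehicle wells; lower values mean less growth of the strain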
Conditions: growth OD

Measured: normalized growth

Cc1cccc(CN2CCN(C(c3ccccc3)c3ccc(Cl)cc3)CC2)c1 (stereo not drawn)
inactive: S. cerevisiae deletion strains, locus YKL009W, strain mrt4, active compounds read low 0.971 | S. cerevisiae deletion strains, locus YKL068W, active compounds read low 0.992 | S. cerevisiae deletion strains, locus YKL085W, strain MDH1 (second series), active compounds read low 0.978 | S. cerevisiae deletion strains, locus YKL085W, strain MDH1, active compounds read low 0.978 | S. cerevisiae deletion strains, locus YKR026C, strain gcn3, active compounds read low 0.969 | S. cerevisiae deletion strains, locus YKR091W, strain srl3, active compounds read low 0.964 | S. cerevisiae deletion strains, locus YLR039C, strain RIC1, active compounds read low 1.31 | S. cerevisiae deletion strains, locus YLR102C, strain apc9, active compounds read low 0.99 | S. cerevisiae deletion strains, locus YLR113W, strain HOG1, active compounds read low 0.912 | S. cerevisiae deletion strains, locus YLR262C, strain YPT6 (second series), active compounds read low 0.905 | S. cerevisiae deletion strains, locus YLR262C, strain YPT6, active compounds read low 1.06 | S. cerevisiae deletion strains, locus YLR268W, strain sec22, active compounds read low 0.895 | S. cerevisiae deletion strains, locus YLR342W, strain FKS1 (second series), active compounds read low 0.791 | S. cerevisiae deletion strains, locus YLR342W, strain FKS1, active compounds read low 0.929 | S. cerevisiae deletion strains, locus YLR357W, strain rsc2, active compounds read low 0.908 | S. cerevisiae deletion strains, locus YLR371W, strain rom2, active compounds read low 0.964 | S. cerevisiae deletion strains, locus YLR384C, strain iki3, active compounds read low 0.992 | S. cerevisiae deletion strains, locus YML124C, strain tub3, active compounds read low 0.977 | S. cerevisiae deletion strains, locus YMR078C, strain ctf18, active compounds read low 0.986 | S. cerevisiae deletion strains, locus YMR307W, strain GAS1, active compounds read low 0.611 | S. cerevisiae deletion strains, locus YNL183C, strain NPR1, active compounds read low 0.947 | S. cerevisiae deletion strains, locus YNL250W, strain rad50, active compounds read low 0.983 | S. cerevisiae deletion strains, locus YNL271C, strain bni1, active compounds read low 0.988 | S. cerevisiae deletion strains, locus YNL298W, strain CLA4, active compounds read low 0.988 | S. cerevisiae deletion strains, locus YNL307C, strain MCK1, active compounds read low 0.96 | S. cerevisiae deletion strains, locus YNL322C, strain KRE1, active compounds read low 0.972 | S. cerevisiae deletion strains, locus YNR049C, strain mso1, active compounds read low 0.983 | S. cerevisiae deletion strains, locus YOL012C, strain htz1 0.942 | S. cerevisiae deletion strains, locus YOR061W, strain CKA2, active compounds read low 0.916 | S. cerevisiae deletion strains, locus YOR069W, strain VPS5, active compounds read low 0.955 | S. cerevisiae deletion strains, locus YOR080W, strain dia2, active compounds read low 0.937 | S. cerevisiae deletion strains, locus YOR136W, strain idh2, active compounds read low 0.937 | S. cerevisiae deletion strains, locus YOR144C, strain elg1, active compounds read low 0.973 | S. cerevisiae deletion strains, locus YOR231W, strain MKK1, active compounds read low 0.887 | S. cerevisiae deletion strains, locus YOR316C, strain cot1, active compounds read low 0.98 | S. cerevisiae deletion strains, locus YPL241C, strain CIN2, active compounds read low 0.956 | S. cerevisiae deletion strains, locus YPL256C, strain CLN2, active compounds read low 0.94 | S. cerevisiae deletion strains, locus YPR119W, strain clb2, active compounds read low 0.996 | S. cerevisiae deletion strains, locus YPR141C, strain kar3, active compounds read low 0.989
active: S. cerevisiae deletion strains, locus YJR075W, strain HOC1, active compounds read low 0.794 | S. cerevisiae deletion strains, locus YKL160W, strain elf1, active compounds read low 0.75 | S. cerevisiae deletion strains, locus YKR001C, strain vps1, active compounds read low 0.47 | S. cerevisiae deletion strains, locus YLL001W, strain dnm1, active compounds read low 0.81 | S. cerevisiae deletion strains, locus YLL026W, active compounds read low 0.8 | S. cerevisiae deletion strains, locus YLL041C, strain sdh2, active compounds read low 0.926 | S. cerevisiae deletion strains, locus YLR027C, strain aat2, active compounds read low 0.744 | S. cerevisiae deletion strains, locus YLR058C, strain SHM2, active compounds read low 0.766 | S. cerevisiae deletion strains, locus YLR221C, strain rsa3, active compounds read low 0.601 | S. cerevisiae deletion strains, locus YLR258W, strain gsy2, active compounds read low 0.721 | S. cerevisiae deletion strains, locus YLR320W, strain mms22, active compounds read low 0.713 | S. cerevisiae deletion strains, locus YLR330W, strain CHS5, active compounds read low 0.743 | S. cerevisiae deletion strains, locus YLR370C, strain arc18, active compounds read low 0.853 | S. cerevisiae deletion strains, locus YLR418C, strain cdc73, active compounds read low 0.365 | S. cerevisiae deletion strains, locus YML016C, strain PPZ1, active compounds read low 0.887 | S. cerevisiae deletion strains, locus YML032C, strain rad52, active compounds read low 0.831 | S. cerevisiae deletion strains, locus YML120C, strain ndi1, active compounds read low 0.616 | S. cerevisiae deletion strains, locus YMR058W, strain fet3, active compounds read low 0.873 | S. cerevisiae deletion strains, locus YMR125W, strain sto1, active compounds read low 0.854 | S. cerevisiae deletion strains, locus YMR129W, active compounds read low 0.876 | S. cerevisiae deletion strains, locus YMR205C, strain PFK2, active compounds read low 0.802 | S. cerevisiae deletion strains, locus YMR223W, strain ubp8, active compounds read low 0.809 | S. cerevisiae deletion strains, locus YMR231W, strain pep5, active compounds read low 0.526 | S. cerevisiae deletion strains, locus YMR263W, strain SAP30, active compounds read low 0.754 | S. cerevisiae deletion strains, locus YNL067W, strain RPL9B, active compounds read low 0.789 | S. cerevisiae deletion strains, locus YNL071W, strain lat1, active compounds read low 0.801 | S. cerevisiae deletion strains, locus YNL209W, strain ssb2, active compounds read low 0.54 | S. cerevisiae deletion strains, locus YNL233W, strain BNI4, active compounds read low 0.692 | S. cerevisiae deletion strains, locus YNL248C, strain rpa49, active compounds read low 0.806 | S. cerevisiae deletion strains, locus YNL322C, strain KRE1 (second series), active compounds read low 0.685 | S. cerevisiae deletion strains, locus YNR052C, strain pop2, active compounds read low 0.724 | S. cerevisiae deletion strains, locus YOL147C, strain pex11, active compounds read low 0.913 | S. cerevisiae deletion strains, locus YOR001W, strain rrp6, active compounds read low 0.802 | S. cerevisiae deletion strains, locus YOR070C, strain gyp1, active compounds read low 0.735 | S. cerevisiae deletion strains, locus YOR083W, strain WHI5, active compounds read low 0.689 | S. cerevisiae deletion strains, locus YOR106W, strain vam3, active compounds read low 0.549 | S. cerevisiae deletion strains, locus YOR184W, strain ser1, active compounds read low 0.833 | S. cerevisiae deletion strains, locus YOR265W, strain rbl2, active compounds read low 0.774 | S. cerevisiae deletion strains, locus YOR270C, strain vph1, active compounds read low 0.524 | S. cerevisiae deletion strains, locus YOR290C, strain snf2, active compounds read low 0.764 | S. cerevisiae deletion strains, locus YPL051W, strain arl3, active compounds read low 0.496 | S. cerevisiae deletion strains, locus YPL055C, strain LGE1, active compounds read low 0.439 | S. cerevisiae deletion strains, locus YPL078C, strain atp4, active compounds read low 0.887 | S. cerevisiae deletion strains, locus YPL106C, strain sse1, active compounds read low 0.828 | S. cerevisiae deletion strains, locus YPL240C, strain hsp82, active compounds read low 0.808 | S. cerevisiae deletion strains, locus YPR163C, strain tif3, active compounds read low 0.721 | S. cerevisiae deletion strains, locus YPR167C, strain met16, active compounds read low 0.884 | S. cerevisiae deletion strains, strain wtn01, active compounds read low 0.761 | S. cerevisiae strains, strain wild type, active compounds read low 0.812
